# The supplement of paper PMC8728848
# The entries come from a sample that favours the strongest signals as a whole.
# B1: PA-IL (Pseudomonas aeruginosa) (protein)
# chain: AWKGEVLANNEAGQVTSIIYNPGDVITIVAAGWASYGPTQKWGPQGDREHPDQGLICHDAFCGALVMKIGNSGTIPVNTGLFRWVAPNNVQGAITLIYNDVPGTYGNNSGSFSVNIGKDQS
# How the values were obtained:
# Test in all cases: glycan array binding signal (z-score within array); higher = stronger binding
# Settings in all cases: glycan notation: IUPAC condensed, linker removed
# [1] = target: Fuc(a1-2)Gal(b1-3)GlcNAc
# Summary of the method: (§1)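 The binding signal is a Z-score computed within each array. Data were drawn from 3228 arrays in the Consortium for Functional Glycomics database, restricted to those with a known protein sequence. Scores were averaged over arrays of the same protein sequence at different concentrations or buffers, and over linkers, and negative values can be taken as non-binding.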
# [2] = target: Fuc(a1-2)[Gal(a1-4)]Gal(b1-4)GlcNAc
# Summary of the method: as §1
# [3] = target: Fuc(a1-2)[GalNAc(a1-3)]Gal(b1-4)Glc
# Summary of the method: as §1
# [4] = target: Fuc(a1-2)[GalNAc(a1-3)]Gal(b1-4)GlcNAc
# Summary of the method: as §1
# [5] = target: Fuc(a1-2)[GalNAc(b1-3)]Gal
# Summary of the method: as §1
# [6] = target: Gal(a1-2)Gal
# Summary of the method: as §1
# [7] = target: Gal(a1-3)Gal(b1-4)Glc
# Summary of the method: as §1
# [8] = target: Gal(a1-3)Gal(b1-4)[Fuc(a1-3)]GlcNAc
# Summary of the method: as §1
# [9] = target: Gal(a1-3)[Gal(a1-4)]Gal(b1-4)GlcNAc
# Summary of the method: as §1
# [10] = target: Gal(a1-4)GlcNAc
# Summary of the method: as §1
# [11] = target: Gal(a1-6)Glc
# Summary of the method: as §1
# [12] = target: Gal(b1-3)Gal
# Summary of the method: as §1
# [13] = target: Gal(b1-4)GlcNAc(b1-6)Gal(b1-4)GlcNAc(b1-6)GalNAc
# Summary of the method: as §1
# [14] = target: Glc(a1-4)Glc
# Summary of the method: as §1
# [15] = target: GlcA(b1-3)Gal
# Summary of the method: as §1
# [16] = target: GlcNAc(a1-3)Gal(b1-4)GlcNAc
# Summary of the method: as §1
# [17] = target: Man(a1-2)Man(a1-2)Man(a1-6)[Man(a1-3)]Man
# Summary of the method: as §1
# [18] = target: Man(a1-2)Man(a1-3)Man
# Summary of the method: as §1
# [19] = target: Man(a1-2)Man(a1-3)[Man(a1-2)Man(a1-6)]Man(a1-6)[Man(a1-2)Man(a1-2)Man(a1-3)]Man(b1-4)GlcNAc(b1-4)GlcNAc
# Summary of the method: as §1
# [20] = target: Man(a1-2)Man(a1-6)[Man(a1-3)]Man(a1-6)[Man(a1-2)Man(a1-2)Man(a1-3)]Man(b1-4)GlcNAc(b1-4)GlcNAc
# Summary of the method: as §1
# [21] = target: Neu5Ac(a2-3)Gal(b1-3)[Neu5Ac(a2-6)]GalNAc
# Summary of the method: as §1
# [22] = target: Neu5Gc(a2-3)Gal(b1-4)Glc
# Summary of the method: as §1
binder,measurement,setting,value
B1,glycan array binding signal (z-score),[1],-0.365
same,glycan array binding signal (z-score),[2],3.69
same,glycan array binding signal (z-score),[3],0.183
same,glycan array binding signal (z-score),[4],0.174
same,glycan array binding signal (z-score),[5],-0.363
same,glycan array binding signal (z-score),[6],4.77
same,glycan array binding signal (z-score),[7],3.73
same,glycan array binding signal (z-score),[8],4.11
same,glycan array binding signal (z-score),[9],3.92
same,glycan array binding signal (z-score),[10],3.15
same,glycan array binding signal (z-score),[11],1.53
same,glycan array binding signal (z-score),[12],-0.271
same,glycan array binding signal (z-score),[13],0.234
same,glycan array binding signal (z-score),[14],-0.365
same,glycan array binding signal (z-score),[15],-0.365
same,glycan array binding signal (z-score),[16],-0.365
same,glycan array binding signal (z-score),[17],-0.365
same,glycan array binding signal (z-score),[18],-0.365
same,glycan array binding signal (z-score),[19],-0.357
same,glycan array binding signal (z-score),[20],-0.364
same,glycan array binding signal (z-score),[21],-0.365
same,glycan array binding signal (z-score),[22],-0.364
